Compounds with a hit are over-represented: about 2.9% of the library has one in this group of screens.
A3A deaminase = APOBEC3A ssDNA deaminase inhibitors, primary screen, selectivity assay for APOBEC3G inhibitor project, biochemical, FAM/TAMRA oligo cleavage fluorescence. DNA dC->dU-editing enzyme APOBEC-3A (Homo sapiens), P31941. recombinant A3A, FAM/TAMRA ssDNA deamination fluorescence. inhibition, % at 20 µM. 330,000 compounds, 0.41% hits. AID 493011, 2011;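 active = at least 40% inhibition at 20 µM here, with at most 30% in a related deaminase screen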;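 note: plate controls were A3A with DMSO for no effect and wells lacking A3A enzyme for full effect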
Target sequence (P31941 whole entry, looked up): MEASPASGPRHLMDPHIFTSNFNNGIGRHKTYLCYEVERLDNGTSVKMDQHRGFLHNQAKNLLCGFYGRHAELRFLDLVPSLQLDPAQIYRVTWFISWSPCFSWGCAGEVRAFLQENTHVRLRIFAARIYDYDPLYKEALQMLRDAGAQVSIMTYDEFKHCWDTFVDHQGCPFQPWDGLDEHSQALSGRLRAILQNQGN
TAG inh = inhibitors of triacylglycerol accumulation, primary screen, cell-based, uHTS, fluorescence, H9c2. H9c2 cells, Nile Red lipid (TAG) fluorescence; cells loaded with 200 µM oleic acid. inhibition, % at 12.5 µM. 230,000 compounds, 0.66% hits. AID 651582, 2012;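 active = pattern-corrected inhibition of lipid staining of at least 50% with the nuclear-stain viability signal not falling by more than 50%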;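 note: 0% = DMSO wells and 100% = triacsin C control wells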
PfG6PD inh = PfG6PD enzyme inhibitors, primary screen, biochemical, fluorescence intensity, uHTS | AID 504690, 2011 | PfGluPho enzyme, NADPH resazurin-diaphorase fluorescence | 350,000 compounds, 0.78% hits | inhibition, % at 20 µM | glucose-6-phosphate dehydrogenase-6-phosphogluconolactonase (Plasmodium falciparum 3D7);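 active = inhibition reaching at least a set limit at 20 µM in the primary screen, cut at about 59% in these data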;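 note: 0% = DMSO wells with substrate and 100% = DMSO wells lacking glucose-6-phosphate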
Cardio protect = cardioprotection against H2O2-induced cell death, primary screen, uHTS, H9c2 cells, ATPLite luminescence | protection from H2O2 cell death, % at 20 µM | H9c2 cardiomyocytes, H2O2 injury protection, 2 h | AID 588492, 2011 | 360,000 compounds, 0.63% hits;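 active = compounds giving at least 50% protection of heart cells from peroxide-induced death in the single-dose screen, raw or plate-pattern-corrected value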;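 note: 0% = DMSO wells with peroxide and 100% = DMSO wells without peroxide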
A3G deaminase = APOBEC3G DNA deaminase inhibitors, primary screen, biochemical, fluorescence, single-stranded DNA substrate, uHTS. DNA dC->dU-editing enzyme APOBEC-3G (Homo sapiens), Q9HC16. recombinant A3G, ssDNA deamination FAM/TAMRA fluorescence. inhibition, % at 20 µM. 330,000 compounds, 0.28% hits;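 active = inhibition of at least 40% at 20 µM, with no more than 30% in the related APOBEC3A deaminase screen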;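 note: plate controls were DMSO wells with A3G for no effect and wells lacking A3G enzyme for full effect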
Target sequence (Q9HC16 whole entry, looked up): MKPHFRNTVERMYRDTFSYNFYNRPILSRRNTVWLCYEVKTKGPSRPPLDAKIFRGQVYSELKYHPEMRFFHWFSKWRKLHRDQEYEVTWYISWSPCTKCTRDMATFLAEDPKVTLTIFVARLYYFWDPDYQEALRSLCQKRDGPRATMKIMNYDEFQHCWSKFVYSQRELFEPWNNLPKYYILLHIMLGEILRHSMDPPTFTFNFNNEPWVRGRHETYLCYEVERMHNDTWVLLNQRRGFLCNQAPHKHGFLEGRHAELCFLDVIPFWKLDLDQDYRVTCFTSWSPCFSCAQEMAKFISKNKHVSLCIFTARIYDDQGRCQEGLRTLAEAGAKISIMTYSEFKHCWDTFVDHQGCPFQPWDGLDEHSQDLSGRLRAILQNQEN
NadD block = inhibitors of S. aureus NadD, primary screen, biochemical, colorimetric, uHTS; Nicotinate-nucleotide adenylyltransferase NadD (Staphylococcus aureus N315); purified NadD enzyme, colorimetric absorbance read-out; inhibition, % at 20 µM; 360,000 compounds, 0.78% hits; in the data active = inhibition above about 26%
PfGluPho conf = PfG6PD inhibitors, hit retest, confirmation, biochemical, fluorescence intensity, single concentration | shares compounds with PfG6PD inh | recombinant PfGluPho, NADPH-diaphorase-resazurin fluorescence | inhibition, % at 20 µM | 2,400 compounds, 34% hits | AID 504753, 2011;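 active = inhibition of at least 50% at 20 µM in any single replicate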;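 note: 0% = DMSO with substrate and 100% = DMSO lacking glucose-6-phosphate substrate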
Diaph ctr 10uM = diaphorase inhibitors and chemical oxidizers, confirmation, counter-screen for P. falciparum G6PD inhibitor project, biochemical, fluorescence intensity, 10 µM NADPH; shares compounds with PfG6PD inh; diaphorase-coupled resazurin reduction, NADPH 10 uM; 820 compounds, 39% hits; AID 504862, 2011; inhibition, % at 20 µM;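 active = average inhibition reaching 50% or more with the compound at 20 µM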;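 note: resorufin red fluorescence formed as diaphorase reduces resazurin using NADPH; 0% = DMSO with enzyme and 100% = DMSO without enzyme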
Diaphorase 30uM = diaphorase inhibitors and chemical oxidizers, confirmation, counter-screen for P. falciparum G6PD inhibitor project, biochemical, fluorescence intensity, 30 µM NADPH; inhibition, % at 20 µM; 820 compounds, 29% hits; shares compounds with PfG6PD inh; Diaphorase/resazurin coupled assay, resorufin fluorescence;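 active = inhibition averaging 50% or more, tested at 20 µM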;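 note: 0% = DMSO with enzyme and 100% = DMSO wells lacking diaphorase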
* hit, by the source's call; x = not tested or not shown.

SMILES | A3A deaminase | TAG inh | PfG6PD inh | Cardio protect | A3G deaminase | NadD block | PfGluPho conf | others
O=C(CN(CCc1ccccc1)S(=O)(=O)c1ccc(Cl)cc1)N/N=C/c1ccccc1C(=O)O | -2 | -13 | -14 | 3 | -7 | 4 | x
CCOC(=O)c1c2ccc(OCC(=O)NN)cc2n2ccccc12 | -1 | -2 | 47 | 11 | -4 | -3 | 59* | Diaph ctr 10uM=61*;Diaphorase 30uM=38
COc1ccccc1N(C(C)=O)C1=C(Cl)C(=O)c2ccccc2C1=O | x | 30 | 123* | -21 | x | 1 | 115* | Diaph ctr 10uM=92*;Diaphorase 30uM=92*
C[C@H](CO)N1C[C@H](C)[C@@H](CN(C)C(=O)Oc2ccccc2)OCc2cn(nn2)CCCC1=O | x | 0 | 3 | 1 | x | 2 | x
Cc1cccc(/C=N/n2c(-c3ccccc3)n[nH]c2=S)c1O | -5 | 7 | 36 | 8 | 28 | 1 | x
CCCN1CCC(=NNc2ccc(S(=O)(=O)N3CCOCC3)cc2[N+](=O)[O-])CC1 | 2 | x | -4 | 9 | 1 | 3 | x
COc1cc(C(=O)NC(C)c2ccc3ccccc3c2)cc(Cl)c1O (stereo unspecified) | -4 | x | 2 | 2 | -12 | 8 | x
COc1ccc(N2C(=NC(=O)CC3CCCCC3)SC3CS(=O)(=O)CC32)cc1 (stereo unspecified) | 0 | x | -2 | -6 | 1 | 1 | x
O=C(Nc1cc(S(=O)(=O)N2CCOCC2)ccc1Cl)c1cc([N+](=O)[O-])ccc1Cl | 1 | 10 | 9 | 2 | -5 | -1 | x
CCc1ccc(CNc2ccc(O)cc2)cc1 | 0 | -17 | 85* | -14 | 2 | -1 | 43
O=C(c1ccc2c(c1)N(Cc1ccccc1F)C(=O)c1ccccc1S2)N1CCOCC1 | 4 | x | 69* | x | -1 | x | 35
C/C(=N\Nc1cccc(Cl)c1)c1ccncc1 | -7 | 15 | 78* | 1 | -3 | -8 | 33
CCN(CC)C(=O)c1c(C)[nH]c(=S)c(C#N)c1-c1ccco1 | 4 | -2 | 61* | -12 | 39 | -2 | 51* | Diaph ctr 10uM=3;Diaphorase 30uM=-4
Cc1ccccc1C(=O)Nc1ccc(C(=O)NNC(=O)CCCOc2ccc(Cl)cc2Cl)cc1 | 4 | x | -8 | -5 | -4 | 4 | x
COC(=O)c1ccc(/C=C/c2ccc3cccc(OC)c3n2)cc1 | 0 | x | 74* | 23 | -1 | 3 | 26
COc1ccc(CCC(=O)O)c(C(CC(=O)O)C(=O)O)c1OS(=O)(=O)c1ccc(C)cc1 (stereo unspecified) | x | -4 | -2 | 0 | x | -1 | x
COc1cccc(/C=C/c2ccc3cccc(O)c3n2)c1OC | -3 | x | 20 | 16 | -6 | 1 | x
CN(C)C=Nc1ccc2nc3c(cc2c1)[nH]c1ccccc13 | 6 | x | 80* | -14 | -3 | 3 | 54* | Diaph ctr 10uM=37;Diaphorase 30uM=45
NC(=S)N/N=C/c1c[nH]c2ccccc12 | 2 | 8 | 22 | 1 | -17 | -4 | x
C=CCn1c(SCC(=O)Nc2ccc(OC)cc2)nnc1-c1cnccn1 | -5 | x | 64* | 6 | -7 | -3 | 17
Cc1ccccc1-c1nnc(SCC(=O)NC2CCCC2)o1 | 1 | x | -6 | -2 | -4 | -4 | x
c1cc2c3c(cccc3c1)-c1cnccc1-2 | x | -10 | 65* | -2 | x | 0 | 32
COc1ccc(Br)cc1C1CC(=O)N2CN(C)CSC2=C1C#N (stereo unspecified) | 0 | 0 | 65* | 6 | 6 | 4 | 25
Cn1ncc(Br)c1C(=O)N/N=C/c1cccc(OC2CSC2)c1 | 0 | x | 115* | -2 | -2 | -7 | 91* | Diaph ctr 10uM=91*;Diaphorase 30uM=81*
CCC(C)c1ccccc1OCCn1ccnc1 (stereo unspecified) | 2 | x | 70* | -10 | 7 | 1 | 56* | Diaph ctr 10uM=35;Diaphorase 30uM=31
SMILES | A3A deaminase | TAG inh | PfG6PD inh | Cardio protect | A3G deaminase | NadD block | PfGluPho conf | others
Cc1ccc(Cc2c(-c3ccc(C)cc3)nc3ccc(Cl)cn23)cc1 | x | -1 | 77* | -17 | x | 5 | -10
Cc1ccc(C(=O)COC(=O)c2c(C)cc(=O)oc2C)cc1[N+](=O)[O-] | -4 | x | 67* | 0 | -8 | -2 | -13
COc1ccc(S(=O)(=O)N(CC(=O)NCCC(C)C)c2ccccc2)cc1OC | -1 | 15 | -14 | -5 | -7 | -3 | x
CCCCN1/C(=C/c2cccc[n+]2C)Sc2cc(NC(C)=O)ccc21 | 80 | x | -2 | -5 | 32 | 8 | x
O=C(N/N=C/c1ccccn1)c1cc(-c2ccc(Br)s2)[nH]n1 | -2 | x | -11 | 47 | -7 | 6 | x
O=C(CNC(=O)C1COc2ccccc2O1)N/N=C/c1ccc([N+](=O)[O-])cc1 (stereo unspecified) | -1 | x | 17 | 2 | -10 | 9 | x
COc1cc(CNc2ccc3[nH]c(=O)[nH]c3c2)ccc1OCc1ccccc1 | -2 | x | 65* | -2 | 1 | -1 | 50* | Diaph ctr 10uM=0;Diaphorase 30uM=1
CC(Nc1cc(N2CCN(S(=O)(=O)N(C)C)CC2)ccc1[N+](=O)[O-])c1ccccc1 (stereo unspecified) | -3 | 4 | 88* | 5 | -11 | -3 | 23
Nn1cnnc1N/N=C\c1ccc(-c2ccccc2[N+](=O)[O-])o1 | x | x | 81* | -11 | x | 5 | 53* | Diaph ctr 10uM=74*;Diaphorase 30uM=57*
O=C(COc1cccnc1[N+](=O)[O-])Nc1ccc(F)cc1 | -3 | -8 | 3 | 2 | -4 | -2 | x
Cc1ccc(/C=[N+](\[O-])c2ccc(N(C)C)cc2)c2nsnc12 | 0 | 48 | 64* | -14 | -1 | 6 | 1
